Results published in PubChem BioAssay AID485317 (Broad Institute, 2010).
In all, about 290,000 compounds went through this assay and about 11,000 (3.8%) were called active. The sample holds actives, similar compounds and a random draw of the others, so the mix is not that of the screen.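 The calls were made as follows: active = mean replicate inhibition above about 79%, with every replicate also reaching it (limit read from the data); inconclusive = only one of the two criteria met; inactive = mean below limit and not every replicate reaching it.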

The compounds below were run against FAD-linked sulfhydryl oxidase ALR (Homo sapiens) (UniProt P55789) (assay: inhibitors of human ALR sulfhydryl oxidase, primary screen, biochemical, H2O2 detection, HRP-luminol luminescence, single point (AID 485317)). Conditions: purified ALR, DTT oxidation, active compounds read high, concentration not given here.
Chain of FAD-linked sulfhydryl oxidase ALR (Homo sapiens) (P55789 whole entry, looked up): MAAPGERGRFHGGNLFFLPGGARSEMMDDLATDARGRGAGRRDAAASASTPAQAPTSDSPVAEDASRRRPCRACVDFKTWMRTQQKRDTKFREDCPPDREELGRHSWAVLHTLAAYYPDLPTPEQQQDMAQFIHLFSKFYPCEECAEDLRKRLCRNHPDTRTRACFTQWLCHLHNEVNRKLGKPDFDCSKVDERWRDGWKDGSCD

SMILES	inhibition
Cc1ccc(Nc2nnc(SC(C)C(=O)NC3CC3)s2)cc1 (stereo not drawn)	7.72% (inactive)
COc1ccc(NC(=O)CSc2nc(NS(=O)(=O)c3ccc(C)cc3)cc(=O)[nH]2)cc1	98.9% (active)
CCOc1ccc(-n2c(SCC(=O)OC)nc3sc4c(c3c2=O)CCN(C)C4)cc1	99.2% (active)
O=C1CSc2ccc(C(=O)NCc3ccccn3)cc2N1	-5.07% (inactive)
Cc1cccc(N2CCN(C(c3ccccc3)c3nnnn3CC3CCCO3)CC2)c1C (stereo not drawn)	-2.29% (inactive)
O=C(COC(=O)c1cccc(Cl)c1)NC1CCCCCCC1	-2.57% (inactive)
O=C(Nc1cccc(-c2nc3ccccc3[nH]2)c1)c1ccc(C(=O)Nc2cccc(-c3nc4ccccc4[nH]3)c2)cc1	-5.21% (inactive)
CC(C)Oc1ccccc1C(=O)NC(CO)C(=O)O (stereo not drawn)	2.33% (inactive)
O=C(CN1C(=O)NC2(CCOc3ccccc32)C1=O)NCc1ccc(F)cc1 (stereo not drawn)	-3.27% (inactive)
CC(C)(C)OC(=O)C[C@@H]1C/C=C\C[C@@H](CC(=O)NCCO)C(=O)N[C@H](Cc2c[nH]c3ccccc23)COC1=O	-9.99% (inactive)
CC(=O)NCCn1c(SCC(=O)Nc2ccc(C)cc2)nc2ccccc2c1=O	-3.53% (inactive)
Cc1cc(NC(=O)OC(C)C)ccc1-c1ccc(NC(=O)OC(C)C)cc1C	91.5% (active)
O=C(NCCC1CCCCN1S(=O)(=O)c1ccc(F)cc1)C(=O)NC1CC1 (stereo not drawn)	-2.2% (inactive)
COc1ccc(C(=O)CSc2nnc(-c3ccco3)o2)cc1	19.8% (inactive)
C=CCSc1nc2c(c(=O)[nH]c(=O)n2C)n1Cc1ccccc1	-5.44% (inactive)
O=C(CN1C(=O)NC2(CCCC2)C1=O)OCCOc1ccc(F)cc1	-0.86% (inactive)
Cc1cccc(Nc2ccccc2C(=O)NCc2ccco2)c1C	98.6% (active)
CCOC(=O)N1CCN(C(=O)c2ccc3c(c2)N(Cc2ccc(C)cc2)CCS3)CC1	93.4% (active)
COc1ccc(C(=O)Nc2ccc(N3CCC(C)CC3)cc2)cc1Br	-4.62% (inactive)
CN(CC(=O)NNC(=O)CNC(=O)c1ccccc1Cl)S(=O)(=O)c1ccc(Cl)cc1	-3.96% (inactive)
C=CCNC(=O)CSc1nc2scc(-c3ccco3)c2c(=O)n1CC=C	-0.872% (inactive)
CCOC(=O)c1sc(=NC(=O)c2ccc(Br)cc2)n(C)c1C	-3.96% (inactive)
Cc1nc2ccccc2c(=O)n1-c1ccc(NS(=O)(=O)c2ccc(F)cc2F)cc1	-10.6% (inactive)
Cc1ccc(S(=O)(=O)NCC(=O)N2CCN(c3ccccn3)CC2)cc1	3.32% (inactive)
CN(C)c1ccc(CNC(=O)CN2C(=O)COc3ccc(S(=O)(=O)N4CCCC4)cc32)cc1	98.6% (active)

SMILES	inhibition
COc1ccc(CNCCCO)cc1OC	1.87% (inactive)
COc1ccc(S(=O)(=O)N2CCOCC2)cc1NC(=O)Cc1c(F)cccc1Cl	-4.89% (inactive)
COC(=O)c1sc(-c2ccc(C(C)(C)C)cc2)cc1NC(=O)/C=C/C(=O)O	98.3% (active)
CCCCC/C=C/C1=CC(=O)C[C@H](c2ccc(Cl)cc2)C1	5.58% (inactive)
CCOc1ccc(C(=O)Nc2ccc(S(=O)(=O)NCC3CCCO3)cc2)cc1OCC (stereo not drawn)	1.23% (inactive)
COCCn1c(C)cc(C(=O)CSc2nnc(C3CC3)n2C2CC2)c1C	13.1% (inactive)
NC(=O)c1ccsc1NC(=O)COC(=O)COc1ccc(C=O)cc1	0.523% (inactive)
CCC(CC)NC(=O)/C=C/c1cccc([N+](=O)[O-])c1	-3% (inactive)
NC(=O)c1ccccc1NC(=O)c1ccccc1F	0.399% (inactive)
COc1ccccc1CNC(=O)COC(=O)c1cccs1	20.2% (inactive)
Cc1cccc(-c2nc(Nc3ccc(O)cc3)c3ccccc3n2)c1	6.09% (inactive)
CCCc1cc(=O)[nH]c(SCC(=O)Nc2ccc(S(=O)(=O)N3CCCC3)cc2)n1	-1.58% (inactive)
COc1ccc2[nH]c3ccc(OC)cc3c2c1	97.3% (active)
Cc1ccc(S(=O)(=O)N2CCCCC2)cc1NC(=O)[C@@H]1CCCN1C(=O)c1cccs1	-6.24% (inactive)
COc1ccc(N2CCN(C(=O)CN3C(=O)COc4ccccc43)CC2)cc1	38% (inactive)
O=C1COc2ccc(C(=O)COC(=O)c3ccccc3Cl)cc2N1	-5.15% (inactive)
Oc1ccc(-c2nnc(Nc3ccccc3)c3ccccc23)cc1	98.8% (active)
O=C(Nc1ccc(N2CCOCC2)cc1)c1cccc(S(=O)(=O)N2CCOCC2)c1	13.1% (inactive)
O=C(NN=C1CCC(=NNC(=O)c2cccnc2)CC1)c1cccnc1	99.1% (active)
O=C(NC(=S)Nc1ccc(NC(=O)c2cccs2)cc1)c1ccc([N+](=O)[O-])cc1	-3.61% (inactive)
Cc1[nH]c2ccccc2c1/C=N\NC(=O)Cn1nnc(-c2ccccc2)n1	-18.5% (inactive)
Cc1ccc(C2SCC(=O)N2c2ccccc2)cc1 (stereo not drawn)	98.3% (active)
O=C(NCc1ccc2c(c1)OCO2)c1c(-c2ccsc2)sc2ccccc12	3.11% (inactive)
CCOC(=O)c1ccccc1NC(=O)CSc1nc2ccccc2c(=O)[nH]1	-0.524% (inactive)
CCN(CC)C(=O)CSC(Nc1cccc(F)c1)=C(C#N)C#N	98.8% (active)

SMILES	inhibition
Cc1cc(C)c(-c2c(O)c3ccccc3n(C)c2=O)c(C)c1	-13.7% (inactive)
COc1ccccc1C(=O)NCCC(=O)N(C)Cc1cccnc1	-1.19% (inactive)
CSc1ccc(/C=C2\NC(=O)NC2=O)cc1	4.58% (inactive)
Cc1cc(Nc2ccc(Cl)cc2)nc(N2CCOCC2)n1	-2.6% (inactive)
O=C1N[C@H](Cc2ccccc2)C(=O)N[C@H]1Cc1cn(S(=O)(=O)c2ccccc2)c2ccccc12	-2.64% (inactive)
O=C(NNC(=O)C1CCC1)c1ccccc1	-8.4% (inactive)
Cc1ccc2nnn(Cc3cccc(C(C)(C)C)c3O)c2c1	14.7% (inactive)
CCCNC(=O)CCn1cc(-c2ccc(OC)cc2)nc1CCN	10.4% (inactive)
COc1ccc(CCNC(=O)CS(=O)(=O)Cc2nc(-c3ccc(C)cc3)oc2C)cc1OC	21.5% (inactive)
Cc1ccc(NC(=O)CN2CCC3(O)CCCCC3C2c2ccc3c(c2)OCO3)c(C)c1 (stereo not drawn)	6.21% (inactive)
Cc1ccc(-c2csc(NCCc3nc4cc(Cl)c(Cl)cc4n3CCOCCO)n2)cc1	-6.99% (inactive)
CC1CCCCC1NC(=O)COc1ccc(C#N)cc1 (stereo not drawn)	0.208% (inactive)
Cc1ccc(C(=O)N/C(=C/c2cccs2)C(=O)NCC2CCCO2)cc1 (stereo not drawn)	-0.67% (inactive)
CC1CCC(NC(=O)CNC(=O)c2ccc3ccccc3c2)CC1 (stereo not drawn)	-7.47% (inactive)
Cc1nc2ccccn2c(=O)c1NC(=O)c1cccs1	-1.56% (inactive)
Cc1ccc(C)c(OCCC(=O)Nc2cccc(S(=O)(=O)N3CCCC3)c2)c1	-0.0535% (inactive)
CC(Sc1ncnc2c1cnn2-c1ccccc1)C(=O)Nc1ccc(N2CCOCC2)cc1 (stereo not drawn)	-5.27% (inactive)
O=S(=O)(c1cccc(-c2cn3ccccc3n2)c1)N1CCCC1	0.842% (inactive)
COc1cccc(NC(=O)COc2cccnc2[N+](=O)[O-])c1	-5.23% (inactive)
O=C(CNC(=O)c1ccco1)NNC(=O)c1ccc(Br)cc1	-12.3% (inactive)
CCC1(c2ccccc2)NC(=O)N(CC(=O)c2ccc3c(c2)OCO3)C1=O (stereo not drawn)	0.023% (inactive)
CCC1CO/C(=C(\C(=C(Cl)Cl)N2CCOCC2)[N+](=O)[O-])N1 (stereo not drawn)	81% (active)
Cc1cccc(NC(=O)C2CCN(S(=O)(=O)c3cccc4cccnc34)CC2)c1	88.1% (active)
CCc1ccc(-c2cc(C(=O)NCc3ccco3)c3ccccc3n2)s1	52.8% (inactive)
Cc1ccc(NC(=O)CSc2nnc(COc3ccccc3C)o2)cc1	-0.274% (inactive)

SMILES	inhibition
O=c1[nH]c(SCc2cccc(F)c2)nc2ccccc12	-17.9% (inactive)
O=C(CC(=O)N/N=C\c1ccc(F)cc1)NCCc1ccccc1	38.6% (inactive)
CCn1c(-c2ccncc2)n[nH]c1=S	65.5% (inactive)
CCOc1ccc(OCC(=O)OC(C)C(=O)NC2CCCCC2C)cc1 (stereo not drawn)	-1.89% (inactive)
Cc1[nH]c2ccccc2c1SCC(=O)Nc1nccs1	97.1% (active)
CCN(C(=O)CSc1nc2ccccc2n1CC)C1CCS(=O)(=O)C1 (stereo not drawn)	9.23% (inactive)
CC1=NN(C(=O)c2ccc(Br)cc2)C(O)(c2ccccc2)C1 (stereo not drawn)	82.1% (active)
Cc1c(C(=O)NNC(=O)c2ccncc2)oc2ccccc12	2.8% (inactive)
CCOC(=O)c1c(-c2cccc(N)c2)cn2ccccc12	99% (active)
COc1ccc(S(=O)(=O)Nc2cc(C)on2)cc1NC(C)=O	-7.72% (inactive)
O=C(OCC(=O)N1CCCCC1)c1ccc(OC(F)(F)F)cc1	-5.55% (inactive)
O=C(N[C@@H](Cc1ccccc1)C(=O)OCc1ccccc1)c1nc[nH]c1C(=O)NC1CCNCC1	63.1% (inactive)
COc1ccc(C2CC(c3cccs3)=NN2c2ccc(F)cc2)cc1OC (stereo not drawn)	-1.9% (inactive)
Cc1cc(Br)ccc1NC(=O)CN(C)C(=O)CN1C(=O)NC2(CCCC2)C1=O	-8.04% (inactive)
CN(Cc1ccc(F)cc1)C(=O)CN1C(=O)c2ccccc2S1(=O)=O	1.6% (inactive)
CN(C)S(=O)(=O)c1cccc(-c2nn(-c3ccccc3)cc2/C=C2\SC(=S)N(CC(=O)O)C2=O)c1	95.8% (active)
Cn1c(CC(=O)NNC(=O)c2ccccc2F)nc2ccccc21	-4.08% (inactive)
Cc1c(C(=O)OCC(=O)N2CCCC2=O)oc2ccccc12	-37.2% (inactive)
COc1cc(/C=N/Nc2ccc(C)cc2)cc(Br)c1O	98.4% (active)
CCN1C(=O)[C@@H]2[C@@H](c3ccc(-c4ccccc4)cc3)N3CCCC[C@@]3(C(=O)OC)[C@@H]2C1=O	-1.67% (inactive)
CC1CCCCC12NC(=O)N(CC(=O)Nc1ccc(S(=O)(=O)Nc3ncccn3)cc1)C2=O (stereo not drawn)	91.2% (active)
O=C(COC(=O)CCOc1ccccc1)Nc1cc(S(=O)(=O)N2CCCCC2)ccc1Cl	4.02% (inactive)
COC(=O)NNC1=CC(=O)CC(C)(C)C1	5.45% (inactive)
